The source of these data is PubChem BioAssay (Tox21).

Results filed as inconclusive are left out. A call without a number means that no potency is given here. The source made the active and inactive calls. Unless noted, the call rests on the fitted dose curve; in most records, active means well fitted curve in the direction sought with a large enough effect in the repeat runs; inconclusive means weak or mixed curves; inactive means no such curve, though single readings can be large; an effect the other way counts as inactive or inconclusive.

Sequence of Androgen receptor (Homo sapiens) (P10275 whole entry, looked up): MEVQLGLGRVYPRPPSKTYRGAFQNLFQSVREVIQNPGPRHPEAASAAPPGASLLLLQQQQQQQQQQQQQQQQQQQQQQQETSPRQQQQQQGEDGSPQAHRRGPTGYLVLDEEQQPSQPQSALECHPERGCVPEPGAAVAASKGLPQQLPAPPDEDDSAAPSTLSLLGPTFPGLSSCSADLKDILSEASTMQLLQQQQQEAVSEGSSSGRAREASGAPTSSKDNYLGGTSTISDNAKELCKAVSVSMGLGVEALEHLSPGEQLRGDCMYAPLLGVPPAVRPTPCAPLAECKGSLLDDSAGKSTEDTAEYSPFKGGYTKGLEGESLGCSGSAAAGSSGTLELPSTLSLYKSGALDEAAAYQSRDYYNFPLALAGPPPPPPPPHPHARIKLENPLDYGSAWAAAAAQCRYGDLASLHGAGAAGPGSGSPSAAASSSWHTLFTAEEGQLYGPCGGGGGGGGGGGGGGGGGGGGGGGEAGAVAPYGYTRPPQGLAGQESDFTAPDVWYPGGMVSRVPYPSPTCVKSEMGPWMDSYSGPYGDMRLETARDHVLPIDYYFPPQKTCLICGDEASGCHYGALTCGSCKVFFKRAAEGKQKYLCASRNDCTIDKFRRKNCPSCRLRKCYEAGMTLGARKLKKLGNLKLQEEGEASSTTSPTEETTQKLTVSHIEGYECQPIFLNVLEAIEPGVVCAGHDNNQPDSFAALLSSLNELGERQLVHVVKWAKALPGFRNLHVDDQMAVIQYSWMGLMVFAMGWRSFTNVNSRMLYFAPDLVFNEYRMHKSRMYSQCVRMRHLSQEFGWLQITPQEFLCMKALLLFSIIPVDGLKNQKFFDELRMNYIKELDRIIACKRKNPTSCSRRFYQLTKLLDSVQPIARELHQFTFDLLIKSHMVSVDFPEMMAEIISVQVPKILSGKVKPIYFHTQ

Test system in the first assay: not listed separately
Kind of assay: qHTS assay to identify small molecule antagonists of the androgen receptor (AR) signaling pathway - cell viability counter screen (AID 743033; further: nearly all actives have a fitted effect of over 45% in size). The note with it: AR-bla HEK293 viability, CellTiter-Glo luminescence, 16 h; series mostly up to 58.5 µM. (qHTS replaces the single test concentration by a dilution series.)
With `COc1ccc2c(c1)c1c3n2CCN(C)C3=NCC1`, the call was inactive.

Take `Cc1ccc(C)c([N+](=O)[O-])c1`: the compound was called inactive.

`O=C(O)CNC(=O)CNC(=O)CNC(=O)CSC(=O)c1ccccc1`: the compound was classed as inactive.

As to `OCC(O)CN1CCN(c2ccccc2)CC1` (stereo not drawn), the compound was classed as inactive.

On to `NCC1(Cc2noc(=O)[nH]2)CCCCC1`, for which the outcome was inactive.

As to `OCCN1CCOCC1`, the call was inactive.

`CCC(C)C(C)=O` (stereo not drawn): the outcome was inactive.

`Cc1ccnc(N)c1`: the result was inactive.

Consider `CCCCOC(=O)[C@H](C)O`, for which the call was inactive.

Take `O=C(NCN1CCOCC1)c1cnccn1`: the call was inactive.

Regarding `COC(=O)CCCCC(=O)O`, the call was inactive.

Take `C=C(C)[C@@H]1CC=C(C)C(=O)C1`: the compound was classed as inactive.

For the compound `C=CCN1C[C@H](C(=O)N(CCCN(C)C)C(=O)NCC)C[C@@H]2c3cccc4[nH]cc(c34)C[C@H]21`, the compound was called inactive.

As to `COC(=O)c1ccccc1C(=O)O`, the result was inactive.

For `C=C(C)[C@@H]1CC=C(C)CC1`, the compound was classed as inactive.

Turning to `c1ccc(-c2nn[nH]n2)cc1`, the call was inactive.

Turning to `N[C@@H](Cc1ccc(O)cc1)C(=O)O`, the compound was called inactive.

As for `O=Cc1ccccc1Cl`, the compound was classed as inactive.

As to `OCC1(CO)COCOC1`, the compound was called inactive.

For `C=CCSSCCC`, the result was inactive.

For `COc1cc2c(cc1OC)C(=O)C(CC1CCN(Cc3ccccc3)CC1)C2` (stereo not drawn), the call was inactive.

As to `CC(C)c1ccc(C=O)cc1`, the call was inactive.

On to `CC(=O)CC(=O)OC(C)(C)C`, for which the call was inactive.

Take `O=C(O)CONC(=O)c1ccccc1`: the result was inactive.

For `CCCCCCCCCCCCCBr`, the outcome was inactive.

Consider `CC1CC(=O)CC(C)(C)C1` (stereo not drawn), for which the outcome was inactive.

Regarding `c1ccc2cnccc2c1`, the compound was called inactive.

`ONc1ccccc1`: the compound was classed as inactive.

As for `O=C(Cl)c1ccccc1[N+](=O)[O-]`, the call was inactive.

On to `Cn1c(=O)c2[nH]c(Br)nc2n(C)c1=O`, for which the call was inactive.

In the case of `CCCC(=O)OCCC(C)CCC=C(C)C` (stereo not drawn), the outcome was inactive.

For `C=C(C)c1cccc(C(C)(C)N=C=O)c1`, the result was inactive.

Regarding `O=C[O][Al]([O]C=O)[O]C=O`, the call was inactive.

A further assay addresses Androgen receptor (Homo sapiens) (UniProt P10275). Nature of the assay: qHTS assay to identify small molecule antagonists of the androgen receptor (AR) signaling pathway (AID 743035; active means well fitted inhibition curve with a large enough effect in the signal ratio in the repeat runs, not every such curve was filed as active; the % refers to the signal ratio). Particulars: HEK293 AR-UAS-bla, R1881-stimulated, beta-lactamase FRET, 16 h; series mostly up to 58.5 µM. Put shortly: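 Using qHTS, AR-UAS-bla GripTite HEK293 cells received compound, then R1881, and were cultured 16 h at 37C/5% CO2 before a 2 h room-temperature LiveBLAzer B/G FRET substrate step and fluorescence measurement.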
Regarding `COc1ccc2c(c1)c1c3n2CCN(C)C3=NCC1`, the compound was classed as inactive.

Regarding `O=C(NCN1CCOCC1)c1cnccn1`, the outcome was inactive.

For the compound `CC(=O)CC(=O)OC(C)(C)C`, the result was inactive.

With `O=C(Cl)c1ccccc1[N+](=O)[O-]`, the call was inactive.

The target is the same in a further assay. Kind of assay: qHTS assay to identify small molecule agonists of the androgen receptor (AR) signaling pathway (AID 743036; active means well fitted activation curve with a large enough effect in the signal ratio in the repeat runs, with a control signal flat, not every such curve was filed as active; the % refers to the signal ratio). The note with it: HEK293 AR-UAS-bla GripTite, beta-lactamase FRET ratio, 16 h; series mostly up to 62.4 µM. Put shortly:
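AR-UAS-bla HEK293 cells, plated 4 h before dosing, were treated with compound for 16 h at 37C. beta-Lactamase reporter read after 2 h with LiveBLAzer B/G FRET substrate at room temperature.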
In the case of `O=C(NCN1CCOCC1)c1cnccn1`, the outcome was inactive.

Consider `COc1cc2c(cc1OC)C(=O)C(CC1CCN(Cc3ccccc3)CC1)C2` (stereo not drawn), for which the outcome was inactive.

On to `O=C(Cl)c1ccccc1[N+](=O)[O-]`, for which the outcome was inactive.

The target is the same in another assay. Kind of assay: qHTS assay to identify small molecule agonists of the androgen receptor (AR) signaling pathway using the MDA cell line (AID 743040; further: nearly all actives have a fitted effect of over 20% in size). Particulars: MDA-kb2 AR-luc cells, MMTV luciferase, 16 h; series mostly up to 70.3 µM. Put shortly: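 MDA-kb2 breast carcinoma cells carrying MMTV-luciferase (responsive to AR and GR), plated 5 h then treated 16 h with compounds at 37C, 0% CO2. Read-out was ONE-Glo luminescence after 30 min at room temperature.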
In the case of `COc1ccc2c(c1)c1c3n2CCN(C)C3=NCC1`, the Potency result is “inactive”.

For the compound `O=C(NCN1CCOCC1)c1cnccn1`, the Potency entry is “inactive”.

`COc1cc2c(cc1OC)C(=O)C(CC1CCN(Cc3ccccc3)CC1)C2` (stereo not drawn): the Potency entry was “inactive”.

For `CC(=O)CC(=O)OC(C)(C)C`, the Potency entry is “inactive”.

Take `O=C(Cl)c1ccccc1[N+](=O)[O-]`: the Potency entry is “inactive”.

Test system in the next assay: not listed separately
Nature of the assay: qHTS assay to identify small molecule antagonists of the androgen receptor (AR) signaling pathway using the MDA cell line - cell viability counter screen (AID 743041; further: nearly all actives have a fitted effect of over 45% in size). Particulars: MDA-kb2 viability, CellTiter-Fluor, 16 h, cells co-treated with R1881 androgen agonist; series mostly up to 70.3 µM. Put shortly: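 MDA-kb2 AR-luc cells (MMTV-luciferase, AR/GR responsive) treated with compounds plus R1881 agonist for 16 h at 37C. CellTiter-Fluor added at 15.5 h; fluorescence read after 30 min in the same wells.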
As to `COc1ccc2c(c1)c1c3n2CCN(C)C3=NCC1`, the Potency entry is “inactive”.

Turning to `Cc1ccc(C)c([N+](=O)[O-])c1`, the Potency entry was “inactive”.

As for `O=C(O)CNC(=O)CNC(=O)CNC(=O)CSC(=O)c1ccccc1`, the Potency entry is “inactive”.

`OCC(O)CN1CCN(c2ccccc2)CC1` (stereo not drawn): the Potency entry is “inactive”.

As for `NCC1(Cc2noc(=O)[nH]2)CCCCC1`, the Potency entry is “inactive”.

As to `OCCN1CCOCC1`, the Potency result is “inactive”.

For `CCC(C)C(C)=O` (stereo not drawn), the Potency entry was “inactive”.

Turning to `Cc1ccnc(N)c1`, the Potency entry is “inactive”.

On to `CCCCOC(=O)[C@H](C)O`, for which the Potency entry was “inactive”.

As for `O=C(NCN1CCOCC1)c1cnccn1`, the Potency entry was “inactive”.

Regarding `COC(=O)CCCCC(=O)O`, the Potency result is “inactive”.

In the case of `C=C(C)[C@@H]1CC=C(C)C(=O)C1`, the Potency result was “inactive”.

In the case of `COC(=O)c1ccccc1C(=O)O`, the Potency entry is “inactive”.

As to `C=C(C)[C@@H]1CC=C(C)CC1`, the Potency result is “inactive”.

As to `c1ccc(-c2nn[nH]n2)cc1`, the Potency result was “inactive”.

Consider `N[C@@H](Cc1ccc(O)cc1)C(=O)O`, for which the Potency entry is “inactive”.

In the case of `O=Cc1ccccc1Cl`, the Potency result was “inactive”.

With `OCC1(CO)COCOC1`, the Potency result is “inactive”.

Turning to `C=CCSSCCC`, the Potency result is “inactive”.

With `COc1cc2c(cc1OC)C(=O)C(CC1CCN(Cc3ccccc3)CC1)C2` (stereo not drawn), the Potency result was “inactive”.

With `CC(C)c1ccc(C=O)cc1`, the Potency result is “inactive”.

As for `CC(=O)CC(=O)OC(C)(C)C`, the Potency entry is “inactive”.

Take `O=C(O)CONC(=O)c1ccccc1`: the Potency entry was “inactive”.

Take `CCCCCCCCCCCCCBr`: the Potency entry is “inactive”.

As to `CC1CC(=O)CC(C)(C)C1` (stereo not drawn), the Potency result was “inactive”.

Take `c1ccc2cnccc2c1`: the Potency entry is “inactive”.

Turning to `ONc1ccccc1`, the Potency result is “inactive”.

Regarding `O=C(Cl)c1ccccc1[N+](=O)[O-]`, the Potency result was “inactive”.

With `Cn1c(=O)c2[nH]c(Br)nc2n(C)c1=O`, the Potency entry is “inactive”.

Take `CCCC(=O)OCCC(C)CCC=C(C)C` (stereo not drawn): the Potency result is “inactive”.

Consider `C=C(C)c1cccc(C(C)(C)N=C=O)c1`, for which the Potency entry is “inactive”.

For the compound `O=C[O][Al]([O]C=O)[O]C=O`, the Potency result was “inactive”.

On to `CN1CCOC(c2ccccc2)c2ccccc2C1` (stereo not drawn), for which the Potency result is “inactive”.

The target in another assay is Androgen receptor (Homo sapiens) (UniProt P10275). Kind of assay: qHTS assay to identify small molecule antagonists of the androgen receptor (AR) signaling pathway using the MDA cell line (AID 743042; further: nearly all actives have a fitted effect of over 55% in size). Particulars: MDA-kb2 AR-luc, MMTV luciferase, R1881 antagonist, 16 h; series mostly up to 70.3 µM. Put shortly:
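MDA-kb2 breast carcinoma cells carrying MMTV-luciferase (AR/GR responsive) were co-treated with compounds and the agonist R1881 for 16 h at 37C. Inhibition read as ONE-Glo luminescence; CellTiter-Fluor fluorescence measured in parallel for cytotoxicity.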
With `O=C(NCN1CCOCC1)c1cnccn1`, the result was inactive.

In the case of `COc1cc2c(cc1OC)C(=O)C(CC1CCN(Cc3ccccc3)CC1)C2` (stereo not drawn), the outcome was inactive.

For `CC(=O)CC(=O)OC(C)(C)C`, the outcome was inactive.

For the compound `O=C(Cl)c1ccccc1[N+](=O)[O-]`, the call was inactive.

Test system in another assay: not listed separately
Kind of assay: qHTS assay to identify small molecule antagonists of the thyroid receptor (TR) signaling pathway - cell viability counter screen (AID 743064). Further: nearly all actives have a fitted effect of over 50% in size. Further: potency means the concentration at half of the fitted maximal effect. Particulars: GH3.TRE-Luc viability, CellTiter-Fluor, 24 h; series mostly up to 70.3 µM. Put shortly:
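GH3.TRE-Luc rat pituitary cells dosed after 4 hr plating, co-stimulated with T3 at 1 nM final, incubated 23.5 h at 37 C. Viability measured in the same wells by CellTiter-Fluor fluorescence after 30 min further at 37 C.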
In the case of `COc1ccc2c(c1)c1c3n2CCN(C)C3=NCC1`, the Potency result is “inactive”.

As for `Cc1ccc(C)c([N+](=O)[O-])c1`, the Potency entry was “inactive”.

For the compound `O=C(O)CNC(=O)CNC(=O)CNC(=O)CSC(=O)c1ccccc1`, the Potency entry is “inactive”.

In the case of `OCCN1CCOCC1`, the Potency result was “inactive”.

Regarding `CCC(C)C(C)=O` (stereo not drawn), the Potency entry was “inactive”.

`Cc1ccnc(N)c1`: the Potency entry was “inactive”.

For the compound `CCCCOC(=O)[C@H](C)O`, the Potency result is “inactive”.

As for `O=C(NCN1CCOCC1)c1cnccn1`, the Potency result is “inactive”.

As for `COC(=O)CCCCC(=O)O`, the Potency result is “inactive”.

Consider `C=C(C)[C@@H]1CC=C(C)C(=O)C1`, for which the Potency result is “inactive”.

Regarding `C=CCN1C[C@H](C(=O)N(CCCN(C)C)C(=O)NCC)C[C@@H]2c3cccc4[nH]cc(c34)C[C@H]21`, the Potency was 3.76 µM (active).

For `COC(=O)c1ccccc1C(=O)O`, the Potency result was “inactive”.

For `C=C(C)[C@@H]1CC=C(C)CC1`, the Potency entry was “inactive”.

Consider `c1ccc(-c2nn[nH]n2)cc1`, for which the Potency result was “inactive”.

With `N[C@@H](Cc1ccc(O)cc1)C(=O)O`, the Potency entry is “inactive”.

With `O=Cc1ccccc1Cl`, the Potency entry was “inactive”.

On to `OCC1(CO)COCOC1`, for which the Potency result was “inactive”.

As for `C=CCSSCCC`, the Potency result was “inactive”.

On to `CC(=O)CC(=O)OC(C)(C)C`, for which the Potency result is “inactive”.

Consider `O=C(O)CONC(=O)c1ccccc1`, for which the Potency result was “inactive”.

On to `CCCCCCCCCCCCCBr`, for which the Potency result was “inactive”.

With `CC1CC(=O)CC(C)(C)C1` (stereo not drawn), the Potency result was “inactive”.

Turning to `ONc1ccccc1`, the Potency entry is “inactive”.

Consider `C=C(C)c1cccc(C(C)(C)N=C=O)c1`, for which the Potency result was “inactive”.

In the case of `O=C[O][Al]([O]C=O)[O]C=O`, the Potency entry is “inactive”.

With `CN1CCOC(c2ccccc2)c2ccccc2C1` (stereo not drawn), the Potency result is “inactive”.
